Consider 40 compounds from PubChem BioAssay (Tox21).

Molecules are shown by their SMILES. Inconclusive results are not listed. Entries that show only a call come without a potency. Active and inactive are the calls of the source. Calls come from the whole dose curve; as a rule, active = well fitted cell-killing curve with a large enough effect in the repeat runs (not every such curve was filed as active); inconclusive = weak or mixed curves, or effect the other way; inactive = no such curve, though single readings can be large or run the other way.

This test is described as follows: qHTS assay to identify small molecule antagonists of the farnesoid-X-receptor (FXR) signaling pathway - cell viability counter screen (AID 743221). Note: nearly all actives have a fitted effect of over 50% in size. To be noted: FXR-bla HEK293T viability, CellTiter-Glo luminescence, 16 h; series mostly up to 62.6 µM; activity change, negative = cytotoxicity: at the top concentration. The text has this: National Center for Advancing Translational Sciences [NCATS]
NIH Chemical Genomics Center [NCGC]
U.S. Environmental Protection Agency [EPA]
National Institutes of Environmental Health Sciences [NIEHS]
National Toxicology Program [NTP]
U.S. Food and Drug Administration [FDA]
The farnesoid-X-receptor (FXR), a nuclear hormone receptor, is highly expressed in liver, intestine, kidney and adrenal cortex. Natural ligands of FXR are the bile acids (Cholic acid, Chenodeoxy cholic acid etc). FXR is an important regulator of diverse metabolic pathways, including the bile acid homeostasis, lipid and glucose metabolisms. FXR regulates the expression of target genes by binding either as a monomer or as a heterodimer with the retinoid X receptor (RXR). Numerous studies have reported that FXR exerts protective function during cholestasis, diabetes, liver regeneration, and cancer. To identify compounds that inhibit FXR signaling, GeneBLAzer FXR-UAS-bla HEK 293T cell line (Invitrogen, Carlsbad, CA) containing a beta-lactamase reporter gene under the control of a UAS response element was used to screen the Tox21 10K compound library. The cytotoxicity of the Tox21 compound library against the FXR-bla cell line was tested in parallel by measuring the cell viability using CellTiter-Glo assay in the same wells.
Tox21 Assay Protocol Summary:
FXR-bla cells were dispensed at 5000 cells/5uL/well in 1536-well black wall/clear bottom plates using a Multidrop Combi (Thermo Fisher Scientific, Waltham, MA) dispenser. After the assay plates were incubated at 37 C and 5% CO2 for 5 h, 23 nL of compounds dissolved in DMSO, positive controls or DMSO only was transferred to the assay plate by a Pintool station (Kalypsys, San Diego, CA), followed by addition of 1 uL Chenodeoxycholic acid (50 uM, final concentration in the wells). The assay plates were incubated at 37C for 16 h. After 1 uL of LiveBLAzerTM B/G FRET substrate was added using a Bioraptr Flying Reagent Dispenser (FRD) workstation (Beckman Coulter, Indianapolis, IN), the plates were incubated at room temperature for 2 h, and fluorescence intensity was measured by an Envision plate reader (PerkinElmer, Shelton, CT). For cell viability readout that measures cytotoxicity, 4uL/well of CellTiter-Glo reagent was added into the assay plates using a Bioraptr FRD. After 30 min incubation at room temperature, the luminescence intensity in the plates was measured using a ViewLux plate reader (PerkinElmer).
Regarding `COc1ccc2nc(N)sc2c1`, the Potency result was “inactive”. `NCCN`: the Potency entry was “inactive”. On the same count and under the same terms, with `C=CC(C)(O)CCC=C(C)C` (stereo not given) the entry was “inactive”. Still for that read-out and setting: then `Oc1c(Cl)ccc(Cl)c1Cl`, with “inactive”. Same read-out and setting: then `CCC/C=C/C=O`, with “inactive”; and `c1ccc2c(c1)ccc1cc3c(ccc4ccccc43)cc12`, with “inactive”.

As to `CC(=O)[C@@]1(O)CC[C@H]2[C@@H]3C[C@H](C)C4=CC(=O)C=C[C@]4(C)[C@@]3(F)[C@@H](O)C[C@@]21C`, the Potency entry is “inactive”. `CCOC(=O)C(C)Oc1ccc(Oc2cnc3cc(Cl)ccc3n2)cc1` (stereo not given): the Potency entry is “inactive”. The same measure, in the same setting: with `CCCCCCOCCOCCO` the entry was “inactive”; with `C=C[C@H]1CN2CC[C@H]1C[C@@H]2[C@@H](O)c1ccnc2ccc(OC)cc12`, “inactive”. For the compound `c1ccc2ncccc2c1`, the Potency result was “inactive”. Turning to `Clc1ccc(Sc2cc(Cl)c(Cl)cc2Cl)cc1`, the “activity change, negative = cytotoxicity” value was -4.3% (inactive). Consider `COC(=O)C(C)Oc1ccc(Oc2ncc(C(F)(F)F)cc2Cl)cc1` (stereo not given), for which the Potency result was “inactive”. As for `CC(=O)O[C@]1(C(C)=O)CC[C@H]2[C@@H]3C=C(C)C4=CC(=O)CC[C@]4(C)[C@H]3CC[C@@]21C`, the Potency entry was “inactive”. Regarding `CC(C)=CCO`, the Potency result is “inactive”. With `CN1CCOCC1`, the Potency result is “inactive”. Still for that read-out and setting: with `c1ccc2c(c1)ccc1ncccc12` the entry was “inactive”; with `CCCCCCCCCCCCCO`, “inactive”. The same measure, in the same setting: then `Nc1ccc(O)c(N)c1`, with “inactive”.

On to `CCCCCCCCCCC(CO)CCCCCCCC` (stereo not given), for which the Potency entry is “inactive”. Still for that read-out and setting: then `C=CCCCCCCCCCC`, with “inactive”; and `C=CN1CCCC1=O`, with “inactive”; and `FC(F)(F)C(Cl)Br` (stereo not given), with “inactive”. Still for that read-out and setting: then `CC(=O)OC(C)C`, with “inactive”. Still for that read-out and setting: then `CCCCCC1C(=O)CCC1CC(=O)OC` (stereo not given), with “inactive”; and `CC/C=C\C/C=C\C/C=C\CCCCCCCC(=O)O`, with “inactive”; and `CC(=O)Oc1c(C)c(C)c2c(c1C)CC[C@@](C)(CCC[C@H](C)CCC[C@H](C)CCCC(C)C)O2`, with “inactive”. Turning to `CC(C)[N+](C)(CCOC(=O)C1c2ccccc2Oc2ccccc21)C(C)C`, the Potency entry is “inactive”. The same measure, in the same setting: with `Nc1ccc2c(c1)C(=O)c1ccccc1C2=O` the entry was “inactive”; with `CC(C)[C@@H]1CC[C@@H](C)CC1=O`, “inactive”. Still for that read-out and setting: with `Nc1cc(Cl)c(N)c(Cl)c1` the entry was “inactive”; with `OCCNCCO`, “inactive”. The same measure, in the same setting: then `CC(=O)[C@H]1CC[C@H]2[C@@H]3CC=C4C[C@@H](O)CC[C@]4(C)[C@H]3CC[C@]12C`, with “inactive”; and `C=CCOC(=O)C(=C)C`, with “inactive”. `COc1ccc(-c2coc3cc(O)cc(O)c3c2=O)cc1`: the Potency result was “inactive”. Consider `NCCS(=O)(=O)O`, for which the Potency entry is “inactive”. Still for that read-out and setting: with `CCCCCCCCCCCCO` the entry was “inactive”; with `CCCCCCC(C)O` (stereo not given), “inactive”. Consider `O=C(O)CCCC(=O)O`, for which the Potency result is “inactive”.

Regarding `C=C1C[C@H]2[C@@H]3C=C(C)C4=CC(=O)CC[C@]4(C)[C@H]3CC[C@]2(C)[C@@]1(OC(C)=O)C(C)=O`, the Potency entry was “inactive”.
